Experimental data as given in PubChem BioAssay (NCI).
The panel holds about 83,000 compounds, 20% with a hit somewhere; the sample as a whole holds those more often.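 Testing used 96-well plates and a 48-hour single-concentration exposure. Example: -40 means 40% of the starting cells died.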

How the values were obtained:
Test in all cases: NCI-60 one-dose screen, 48 h (100 = growth as untreated, 0 = no growth, -100 = all killed)
Details in all cases: 10 µM; active = growth percent below 10; inactive = the rest
NCI-H23 lung = tested on: NCI-H23 lung
NCI-H226 lung = tested on: NCI-H226 lung
NCI-H322M lung = tested on: NCI-H322M lung
NCI-H460 lung = tested on: NCI-H460 lung
HOP-92 NSCLC = tested on: HOP-92 NSCLC
NCI-H522 lung = tested on: NCI-H522 lung
A549/ATCC NSCLC = tested on: A549/ATCC NSCLC
786-0 renal = tested on: 786-0 renal
COLO 205 colon = tested on: COLO 205 colon
DU-145 prostate = tested on: DU-145 prostate
K-562 leukemia = tested on: K-562 leukemia
MALME-3M melanoma = tested on: MALME-3M melanoma
MDA-MB-231 breast = tested on: MDA-MB-231 breast
RXF 393 renal = tested on: RXF 393 renal
SF-268 CNS = tested on: SF-268 CNS
SF-295 CNS = tested on: SF-295 CNS
SF-539 CNS = tested on: SF-539 CNS
UACC-257 melanoma = tested on: UACC-257 melanoma
M14 melanoma = tested on: M14 melanoma
HOP-62 NSCLC = tested on: HOP-62 NSCLC

Measured: growth

CC(=O)Cc1ccc(-c2ccccc2)cc1
inactive: NCI-H23 lung 95.6% | NCI-H226 lung 91.5% | NCI-H322M lung 85.9% | NCI-H460 lung 103% | HOP-92 NSCLC 96.3% | NCI-H522 lung 111% | A549/ATCC NSCLC 94.8% | 786-0 renal 105% | COLO 205 colon 115% | DU-145 prostate 107% | K-562 leukemia 108% | MALME-3M melanoma 77.1% | MDA-MB-231 breast 95.9% | RXF 393 renal 102% | SF-268 CNS 98% | SF-295 CNS 99.8% | SF-539 CNS 108% | UACC-257 melanoma 98.8% | M14 melanoma 109%

O=C1C[C@H](c2ccccc2)[C@H](c2ccccc2)C1
inactive: NCI-H23 lung 102% | NCI-H226 lung 97.6% | NCI-H322M lung 99.7% | HOP-62 NSCLC 98.5% | NCI-H522 lung 79% | 786-0 renal 101% | COLO 205 colon 113% | DU-145 prostate 121% | K-562 leukemia 111% | MALME-3M melanoma 89.6% | MDA-MB-231 breast 99.1% | RXF 393 renal 111% | SF-268 CNS 105% | SF-295 CNS 108% | SF-539 CNS 103% | UACC-257 melanoma 107% | M14 melanoma 103%

CC(C)=NNC(N)=S
inactive: NCI-H23 lung 77.7% | NCI-H226 lung 83.7% | NCI-H322M lung 104% | NCI-H460 lung 83.4% | HOP-92 NSCLC 85.8% | NCI-H522 lung 88% | A549/ATCC NSCLC 92.6% | 786-0 renal 104% | COLO 205 colon 83.5% | DU-145 prostate 88.3% | K-562 leukemia 48.2% | MALME-3M melanoma 78.4% | MDA-MB-231 breast 83.8% | RXF 393 renal 93.1% | SF-268 CNS 90.7% | SF-295 CNS 85.4% | SF-539 CNS 108% | UACC-257 melanoma 77.9% | M14 melanoma 65.2%

COCCOCCCl
inactive: NCI-H23 lung 102% | NCI-H226 lung 101% | NCI-H322M lung 112% | NCI-H460 lung 104% | HOP-92 NSCLC 95% | NCI-H522 lung 101% | A549/ATCC NSCLC 106% | 786-0 renal 105% | COLO 205 colon 107% | DU-145 prostate 110% | K-562 leukemia 97.5% | MALME-3M melanoma 112% | MDA-MB-231 breast 118% | RXF 393 renal 119% | SF-268 CNS 101% | SF-295 CNS 102% | SF-539 CNS 106% | UACC-257 melanoma 104% | M14 melanoma 101%

CCOC(=O)C1OC1c1ccccc1 (stereo not given)
inactive: NCI-H23 lung 98.6% | NCI-H226 lung 100% | NCI-H322M lung 101% | NCI-H460 lung 103% | HOP-92 NSCLC 99.2% | NCI-H522 lung 104% | A549/ATCC NSCLC 102% | 786-0 renal 98.3% | COLO 205 colon 102% | DU-145 prostate 107% | K-562 leukemia 103% | MALME-3M melanoma 103% | MDA-MB-231 breast 111% | RXF 393 renal 112% | SF-268 CNS 97.5% | SF-295 CNS 93.2% | SF-539 CNS 99.4% | UACC-257 melanoma 106% | M14 melanoma 97.8%

O=c1[nH]n(-c2ccccc2)c(=O)cc1Cl
inactive: NCI-H23 lung 106% | NCI-H226 lung 93.6% | NCI-H322M lung 114% | HOP-62 NSCLC 108% | A549/ATCC NSCLC 102% | 786-0 renal 103% | COLO 205 colon 104% | DU-145 prostate 116% | K-562 leukemia 103% | MALME-3M melanoma 99.9% | MDA-MB-231 breast 97.2% | RXF 393 renal 113% | SF-268 CNS 101% | SF-295 CNS 114% | SF-539 CNS 97.7% | UACC-257 melanoma 97.1% | M14 melanoma 106%

Cc1cc(=O)n(-c2ccc(F)cc2)[nH]1
inactive: NCI-H23 lung 103% | NCI-H226 lung 98.3% | NCI-H322M lung 95.6% | NCI-H460 lung 106% | NCI-H522 lung 97.6% | A549/ATCC NSCLC 102% | 786-0 renal 105% | COLO 205 colon 107% | DU-145 prostate 109% | K-562 leukemia 99.1% | MALME-3M melanoma 102% | MDA-MB-231 breast 105% | RXF 393 renal 93.5% | SF-268 CNS 101% | SF-295 CNS 86.8% | SF-539 CNS 90.8% | UACC-257 melanoma 103% | M14 melanoma 108%

CC1(C(N)=O)CCC(C(=O)O)C1(C)C (stereo not given)
inactive: NCI-H23 lung 103% | NCI-H226 lung 95.5% | NCI-H322M lung 95.2% | NCI-H460 lung 103% | NCI-H522 lung 106% | A549/ATCC NSCLC 98% | 786-0 renal 98% | COLO 205 colon 108% | DU-145 prostate 113% | K-562 leukemia 114% | MALME-3M melanoma 74.9% | MDA-MB-231 breast 91.2% | RXF 393 renal 104% | SF-268 CNS 104% | SF-295 CNS 91.2% | SF-539 CNS 96.8% | UACC-257 melanoma 99.5% | M14 melanoma 108%

CC1OC(Oc2c(-c3ccc(O)c(O)c3)oc3cc(O)cc(O)c3c2=O)C(O)C(O)C1O (stereo not given)
inactive: NCI-H23 lung 102% | NCI-H226 lung 96.1% | NCI-H322M lung 106% | NCI-H460 lung 105% | HOP-92 NSCLC 88.6% | NCI-H522 lung 102% | A549/ATCC NSCLC 102% | 786-0 renal 108% | COLO 205 colon 104% | DU-145 prostate 109% | K-562 leukemia 103% | MALME-3M melanoma 110% | MDA-MB-231 breast 107% | RXF 393 renal 110% | SF-268 CNS 104% | SF-295 CNS 105% | SF-539 CNS 110% | UACC-257 melanoma 104% | M14 melanoma 106%
